About 1,600 (39%) of roughly 4,100 compounds were called active. Not shown: some 25% with an inconclusive outcome. Calls come from the whole dose curve; as a rule, active = well fitted inhibition curve with a large enough effect; inconclusive = small, poorly fitted or top-dose-only effect; inactive = no such curve, though single readings can be large or run the other way. Some of the results follow.

The results in this text go back to PubChem BioAssay AID1347416 (National Center for Advancing Translational Sciences (NCATS), 2020).
% is set by controls: 0 for no effect and ±100 for the full control effect; potency is the fitted concentration of half-maximal effect.

This assay in a line: qHTS Validation assay for Inhibitors of Plasmodium falciparum Dd2 growth in vitro. Note: nearly all actives have a fitted effect of over 70% in size. The note with it: P. falciparum Dd2 in RBCs, SYBR Green growth, 72 h; series mostly up to 28.7 µM; activity change, negative = inhibition: at the top concentration. The source says: Malaria, a parasitic disease spread to humans through the bite of a Plasmodium infected Anopheles mosquito, continues to be a global health burden affecting millions of people, with an estimated 228 million cases and 405,000 deaths in 2018. Concerns about safety and limitations of current antimalarial treatments strongly emphasize the need to develop new therapeutic options. The scarce number of chemotypes and validated drug targets with efficacy against the liver stage, have hindered development of new antimalarials. To address this, a chemoprophylactic drug discovery effort was conducted through a combined phenotypic high-throughput asexual blood stage and liver stage screen, providing a robust foundation to identify liver-stage active lead chemotypes. Compounds were initially screened against Plasmodium falciparum Dd2 strain parasites using a in vitro SYBRGreen-1 based 72 hr proliferation assay to identify novel chemotypes to advance to liver stage assays. NIH/NCATS Early Translation Branch Assay Submitter (PI): Anton Simeonov Ph.D.
[…] Assay Protocol: PROTOCOL TABLE (as described by Inglese et al., 2007) SEQUENCE No. (e.g., 1, 2, 3, etc.); PARAMETER (e.g., Cells, Incubation, Reagent, etc.); VALUE; DESCRIPTION SEQUENCE, Parameter, Description 1; Reagent; 3 uL complete malaria growth medium, 1536 TC treated Black clear bottom plate 2; Controls; 23 nL positive control artesunate (300 nM final) to column 1; Neutral control DMSO to columns 2-4 3; Compound; 23 nL of compounds in dose response concentration (29 uM to 0.5 nM final) 4; Reagent; 5 uL malaria infected red blood cells (2.5% hematocrit final, 0.3% parasitemia 5; Time; 72 hours at 37C (5% O2, 5% CO2, 90% N2; 95% Rh) 6; Reagent; 2 uL lysis buffer/SYBRGreen-1, 25 sec shake immediately following dispense 7; Time; ~16 hours at 37C (5% O2, 5% CO2, 90% N2; 95% Rh) 8; Detector; EnVision (PerkinElmer) bottom read at 485/14nm excitation and 535/25 nm emission NOTES (numbers refer to sequence above): 1; Complete Malaria Growth Media: 1X RPMI-1640 w/L-glutamine, 5.5g/L Albumax II, 367 uM Hypoxanthine, 25 mM HEPES, 0.25% Sodium Bicarbonate, 35 uM Gentamicin sulfate 2; Controls were added using the Kalypsis Pintool (Wako USA) equipped with 1536 pinhead 3; Compounds were added in a 7-point, titration with a high final concentration of 29 uM by Pintool from seven inter-plate titrations of library plates and two DMSO control plates at the beginning and end (see Yasgar et al., 2008). 4; Red blood cells infected with Plasmodium falciparum Dd2 parasites were used. 6; Lysis buffer: 20 mM Tris-HCl, 10 mM EDTA, 0.16% Saponin, 1.6% Triton-X, 10X SYBR Green. REFERENCE: Inglese J, Shamu CE, Guy RK. 2007. Reporting data from high-throughput screening of small-molecule libraries. Nat Chem Biol. doi:10.1038/nchembio0807-438 Yasgar A, Shinn P, Jadhav A, Auld D, Michael S, Zheng W, Austin CP, Inglese J, Simeonov A. 2008. Compound Management for Quantitative High-Throughput Screening. J Lab Autom 13:79-89. doi:10.1016/j.jala.2007.12.004
On the technique in general: qHTS replaces the single test concentration by a dilution series.
Turning to `CN1CCN(C(=O)c2ccc3c(c2)N(Cc2ccc(C(F)(F)F)cc2)C(=O)c2ccccc2S3)CC1`, the Potency was 0.531 µM (active). On the same count and under the same terms, as for `O=c1cc(-c2ccccc2)c2ccc3c(c2o1)CN(Cc1cccc(Cl)c1)CO3`, the figure is 0.842 µM (active).

On to `CCc1ccc(NC(=O)C(=O)NCC(c2ccc3c(c2)OCO3)N2CCOCC2)cc1` (stereo unspecified), for which the “activity change, negative = inhibition” value was 0% (inactive). Same read-out and setting: under `CCCNC(=O)N1CCCCCNC(=O)CC1c1ccccc1` (stereo unspecified) stands 3.59% (inactive). Consider `CCC(C(=O)NCCn1ccn2nc(-c3ccc(OC)cc3)cc2c1=O)c1ccccc1` (stereo unspecified), for which the Potency is 15 µM (active). In the case of `O=C(c1ccccc1F)N1CCCCCC1c1nnc(-c2ccccc2)o1` (stereo unspecified), the “activity change, negative = inhibition” value was -13.5% (inactive). For the molecule `Cc1nc([C@@H]2CN(C(=O)c3nccc4ccccc34)C[C@H]2C(N)=O)n[nH]1`, the “activity change, negative = inhibition” value is 5.68% (inactive). Same read-out and setting: as for `OC(CN1CCC(Cc2ccc(F)cc2)CC1)c1ccc(Cl)cc1` (stereo unspecified), the figure is -97.7% (inactive).

Consider `O=C(Oc1c(CN2CCOCC2)cc(Cl)c2cccnc12)c1ccccc1Br`, for which the Potency is 7.5 µM (active).

Take `Cc1ccc(Cl)cc1N1CCN(C(=O)c2ccc3c(Cl)c4c(nc3c2)CCCC4)CC1`: the “activity change, negative = inhibition” value is -6.77% (inactive). In the case of `CC(C)(C)C1CCC2(CC1)NC(=O)N(CC(=O)NC1CCCCC1)C2=O` (stereo unspecified), the “activity change, negative = inhibition” value is 7.63% (inactive). With `CCOC(=O)c1ccc(NC(=O)Cn2c(-c3cnccn3)nc(C)c(CCO)c2=O)cc1`, the “activity change, negative = inhibition” value is 0% (inactive).

Turning to `C=C(C)COc1ccc(-c2n[nH]c(C)c2-c2ccccc2)c(O)c1`, the Potency was 4.73 µM (active).

Turning to `CCCC(=O)N1CCn2c(nnc2[C@@H]2C[C@@H](O)CN2Cc2ccccc2)C1`, the “activity change, negative = inhibition” value was 17.5% (inactive).

Turning to `Cc1cc(C)n(Cc2ccc(C(=O)N3CCC(c4noc(-c5cccnc5)n4)C3)o2)n1` (stereo unspecified), the “activity change, negative = inhibition” value is 5.3% (inactive). `O=C(NCc1ccc(F)cc1)C1(CCO)CC12CCOCC2` (stereo unspecified): the “activity change, negative = inhibition” value is 10.9% (inactive). On to `Cc1ccc(S(=O)(=O)NCc2nc3nc(C)cc(C)n3n2)c(C)c1`, for which the “activity change, negative = inhibition” value is 12.5% (inactive).

As for `Clc1ccc2c(N3CCCC3)ccnc2c1`, the Potency was 3.76 µM (active). As to `CC(C)[N+](C)(C)CC(O)COc1cccc2ccccc12` (stereo unspecified), the “activity change, negative = inhibition” value is 32.3% (inactive). `Cc1ccc2nc(-c3ccc(O)c(O)c3)cn2c1`: the Potency was 13.3 µM (active).

As to `O=C(N[C@H]1CO[C@H]2[C@@H]1OC[C@@H]2n1cc(-c2ccccc2)nn1)c1ccc(C(F)(F)F)cc1`, the “activity change, negative = inhibition” value was 30.8% (inactive). Consider `O=S(=O)(c1ccc(F)cc1)N1CCN(C(=S)NCC2CCCO2)CC1` (stereo unspecified), for which the Potency is 6.68 µM (active). The same measure, in the same setting: as for `O=C(NCCc1cccnc1)c1ccc(-c2nnc3ccc(NC(=O)C4CCC4)cn23)cc1`, the figure is 6.68 µM (active); as for `Fc1ccc(-c2ccc3ncc(Nc4ccnc(N5CCOCC5)c4)n3n2)cc1`, 1.72 µM (active). On to `CCN(C(=O)CSc1nc(-c2ccc(C(C)C)cc2)no1)c1cccc(C)c1`, for which the Potency is 1.06 µM (active). Same read-out and setting: as for `C=CCNC(=S)N1CCN(c2ccc([N+](=O)[O-])cc2)CC1`, the figure is 4.22 µM (active). As to `Cc1ccc(-c2cc3c(=O)n(CCNC(=O)c4cc(F)ccc4F)ccn3n2)c(C)c1`, the “activity change, negative = inhibition” value is -1.76% (inactive).

Take `CN(C)CCNC(=O)c1ccc2c(c1)N(Cc1c(F)cccc1Cl)C(=O)c1ccccc1S2`: the Potency is 2.11 µM (active). Consider `O=C(c1ccc(C(F)(F)F)cc1)N1CCc2nc(C3CC3)nc(-c3ccc(Cl)cc3)c2CC1`, for which the Potency is 13.3 µM (active). For `CCCn1c(C)cnc1CC1CCN(S(=O)(=O)c2ccc3c(c2)CCC3)C1` (stereo unspecified), the Potency was 9.44 µM (active).

Take `COc1ccc(-c2oc3ccccc3c2C#Cc2cncn2C)cc1`: the Potency is 1.06 µM (active).

`Nc1nc(N)c2c(ccc3nccc32)[nH]1`: the “activity change, negative = inhibition” value is 7.51% (inactive). As to `CCOc1cc(C2CC(=O)NC3=C2C(=O)C(C(=O)OC)C(C)C3)cc(Br)c1O` (stereo unspecified), the Potency is 6.68 µM (active). Consider `COc1cccc(-c2cc(C(=O)Nc3cc(Cl)ccc3O)on2)c1`, for which the Potency is 4.73 µM (active). For the molecule `Cn1nc(C(F)(F)F)c(-c2cccc(C(F)(F)F)c2)c1NC(=O)Nc1ccc(F)cc1`, the Potency is 2.37 µM (active).

Turning to `C[C@H]1CN=C(N(C)C)N1CCC1CCCCC1`, the “activity change, negative = inhibition” value is -7.45% (inactive). On the same count and under the same terms, as for `Fc1ccc(CN2CC[C@H](c3nc4ccc(C(F)(F)F)cc4[nH]3)C2)cc1F`, the figure is -9.52% [at 43.1 µM] (inactive). Regarding `Cc1ccc(CN2CCCN(Cc3ccncc3)C(c3ccccc3)CC(=O)NCC2)o1` (stereo unspecified), the Potency is 7.5 µM (active).

On to `COc1ccc(C2=CC(c3ccc(F)cc3)n3ncc(C(=O)Nc4ccc(C)cc4)c3N2)cc1` (stereo unspecified), for which the Potency is 2.37 µM (active). The same measure, in the same setting: as for `CNc1cc(C)nc(-n2nc(C)cc2C)n1`, the figure is 8.41 µM (active). On the same count and under the same terms, under `COc1ccc(C2Nc3ccccc3C(=O)N2Cc2ccccc2)cc1COc1ccc(Cl)cc1Cl` (stereo unspecified) stands 8.41 µM (active); under `CCOC(=O)c1c[nH]c2c(C)cc(C)cc2c1=O`, 4.22 µM (active); under `CCCc1nnc(C[C@@H]2C[C@@H](C(C)C)[C@H](CN3CCC[C@H]3CO)C=C2C)o1`, 17.2 µM (active).

With `COc1ccc(-c2noc(-c3cccn3CC(=O)Nc3ccccc3F)n2)cc1F`, the Potency is 4.22 µM (active). Regarding `CCn1cc(CN2CCN(C(=O)c3ccsc3)CC2)ccc1=O`, the “activity change, negative = inhibition” value was 38.8% (inactive). For `O[C@@H]1CC(CNCC2CCCC2)(COc2ccc(C(F)(F)F)cn2)C[C@@H]1O` (stereo partly specified), the Potency was 5.31 µM (active).
